Values joined by “and” are separate entries in the source; they are usually repeats but may differ in a detail not shown here. Identical values can stand only once. Some structures have more than one record in an assay (separate samples or runs), and their calls can disagree. Active and inactive are the calls of the source. Unless noted, the call rests on the fitted dose curve; in most records, active means well fitted curve in the direction sought with a large enough effect in the repeat runs; inconclusive means weak or mixed curves; inactive means no such curve, though single readings can be large; an effect the other way counts as inactive or inconclusive.
What was measured:
[1] = qHTS assay to test for compound auto fluorescence at 535 nm (green) in HEK293 cells (AID 720680)
[2] = qHTS assay to test for compound auto fluorescence at 460 nm (blue) in HEK293 cell free culture (AID 720681)
Summary of the method: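 Test compounds were pinned into cell-free culture medium (DMEM with 10% FBS) and fluorescence was read directly at Ex/Em 405/460 nm. Signals were expressed as fluorescence equivalents of triamterene, with DMSO vehicle as control.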

[3] = qHTS assay to test for compound auto fluorescence at 535 nm (green) in HEK293 cell free culture (AID 720682)
Summary of the method: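 Green-label autofluorescence (485 nm excitation, 535 nm emission) measured on compound added to cell-free culture medium (DMEM, 10% FBS). Output is expressed relative to fluorescein.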

[4] = qHTS assay to test for compound auto fluorescence at 590 nm (red) in HEK293 cell free culture (AID 720683)
Summary of the method: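 Tox21 10K library compounds were pinned into cell-free DMEM with 10% FBS and fluorescence was read at excitation 540 nm. Activity is expressed as Rose Bengal sodium equivalency.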

[5] = qHTS assay to test for compound auto fluorescence at 590 nm (red) in HepG2 cell free culture (AID 720684)
Summary of the method: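 Measured in medium alone (MEM containing 10% FBS) following pintool addition of compound; emission at 590 nm with 540 nm excitation, referenced to Rose Bengal sodium.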

[6] = qHTS assay to test for compound auto fluorescence at 535 nm (green) in HepG2 cell free culture (AID 720686)
[7] = qHTS assay to test for compound auto fluorescence at 460 nm (blue) in HepG2 cells (AID 720687)
Summary of the method: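 Cells (2,000/well in MEM with 10% FBS) attached overnight at 37 C, then were exposed to compound or DMSO for 1 hr at 37 C, 5% CO2. Fluorescence read at Ex/Em 405/460 nm, expressed as triamterene-equivalent signal.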

[8] = target: Glucocorticoid receptor (Homo sapiens) (UniProt P04150); experiment: qHTS assay to identify small molecule agonists of the glucocorticoid receptor (GR) signaling pathway (AID 720691; active means well fitted activation curve with a large enough effect in the signal ratio in the repeat runs, not every such curve was filed as active; inconclusive means weak or mixed curves, or effect the other way; inactive means no such curve, though single readings can be large or run the other way; the % refers to the signal ratio; further: potency means the concentration at half of the fitted maximal effect); conditions: GR-bla HeLa, beta-lactamase reporter ratio, 18 h; activation: at 62.4 µM (top of the series)
Chain of Glucocorticoid receptor (Homo sapiens) (P04150 whole entry, looked up): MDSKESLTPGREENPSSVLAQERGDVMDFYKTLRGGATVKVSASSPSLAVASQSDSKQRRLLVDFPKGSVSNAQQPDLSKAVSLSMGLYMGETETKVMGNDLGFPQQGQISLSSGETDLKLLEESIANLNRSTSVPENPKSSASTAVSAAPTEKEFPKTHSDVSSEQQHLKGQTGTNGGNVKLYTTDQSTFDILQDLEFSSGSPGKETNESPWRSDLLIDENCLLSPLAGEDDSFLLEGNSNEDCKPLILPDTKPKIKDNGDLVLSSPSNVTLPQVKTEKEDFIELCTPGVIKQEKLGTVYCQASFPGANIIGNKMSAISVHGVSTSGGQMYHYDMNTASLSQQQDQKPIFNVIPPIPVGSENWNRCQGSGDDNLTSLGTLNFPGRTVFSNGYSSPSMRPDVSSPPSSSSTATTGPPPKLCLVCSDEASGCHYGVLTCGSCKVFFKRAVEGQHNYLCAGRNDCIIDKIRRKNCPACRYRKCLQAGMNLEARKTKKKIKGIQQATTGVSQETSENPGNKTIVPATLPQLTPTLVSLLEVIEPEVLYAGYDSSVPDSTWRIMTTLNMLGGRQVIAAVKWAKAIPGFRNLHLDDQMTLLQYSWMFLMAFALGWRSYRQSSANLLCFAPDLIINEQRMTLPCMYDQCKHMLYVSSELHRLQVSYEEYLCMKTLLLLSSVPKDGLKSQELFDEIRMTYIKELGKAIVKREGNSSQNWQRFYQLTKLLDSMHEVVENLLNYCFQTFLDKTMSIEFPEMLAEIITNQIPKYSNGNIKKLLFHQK
Summary of the method: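 qHTS in GR-bla HeLa cells: 4 h settling at 37 C/5% CO2, 18 h compound incubation at 37 C, 2 h LiveBLAzer B/G FRET substrate at room temperature, fluorescence intensity measured.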

[9] = qHTS assay for identifying genotoxic compounds that show differential cytotoxicity against isogenic chicken DT40 cell lines with known DNA damage response pathways - wild type cell line (AID 743012); further: nearly all actives have a fitted effect of over 60% in size; further: potency means the concentration at half of the fitted maximal effect
Summary of the method: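 First, wild type DT40 cells were plated at 300 per well and equilibrated about 0.5 h at 37 C/5% CO2. Next, compounds in DMSO were added and exposure lasted 40 h. Finally, CellTiter-Glo was added for 30 min at room temperature and luminescence recorded.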

[10] = qHTS assay for identifying genotoxic compounds that show differential cytotoxicity against isogenic chicken DT40 cell lines with known DNA damage response pathways - Rev3 mutant cell line (AID 743014); further: nearly all actives have a fitted effect of over 55% in size; further: potency means the concentration at half of the fitted maximal effect
[11] = qHTS assay for identifying genotoxic compounds that show differential cytotoxicity against isogenic chicken DT40 cell lines with known DNA damage response pathways - Rad54/Ku70 mutant cell line (AID 743015); further: nearly all actives have a fitted effect of over 60% in size; further: potency means the concentration at half of the fitted maximal effect
[12] = qHTS assay to identify small molecule antagonists of the androgen receptor (AR) signaling pathway - cell viability counter screen (AID 743033; further: nearly all actives have a fitted effect of over 45% in size; further: potency means the concentration at half of the fitted maximal effect)
[13] = qHTS assay to identify small molecule antagonists of the androgen receptor (AR) signaling pathway using the MDA cell line - cell viability counter screen (AID 743041; further: nearly all actives have a fitted effect of over 45% in size; further: potency means the concentration at half of the fitted maximal effect)
Summary of the method: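 Viability counter screen run alongside the AR antagonist reporter: cells seeded 5 h before compound, R1881 added, 16 h incubation at 37C without CO2, fluorescent CellTiter-Fluor signal quantified.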

[14] = target: Glucocorticoid receptor (Homo sapiens) (UniProt P04150); experiment: qHTS assay to identify small molecule antagonists of the glucocorticoid receptor (GR) signaling pathway (AID 720692; active means well fitted inhibition curve with a large enough effect in the signal ratio in the repeat runs, not every such curve was filed as active; inconclusive means weak or mixed curves, or effect the other way; inactive means no such curve, though single readings can be large or run the other way; the % refers to the signal ratio)
Summary of the method: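 Inhibition of glucocorticoid signalling is measured in HeLa cells with a GRE-controlled beta-lactamase reporter; cells are co-treated with compound and 5 nM dexamethasone (final) for 18 h before FRET substrate readout.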

[15] = qHTS assay to identify small molecule antagonists of the glucocorticoid receptor (GR) signaling pathway - cell viability counter screen (AID 720693); further: nearly all actives have a fitted effect of over 55% in size; further: potency means the concentration at half of the fitted maximal effect
[16] = target: Androgen receptor (Homo sapiens) (UniProt P10275); experiment: qHTS assay to identify small molecule antagonists of the androgen receptor (AR) signaling pathway (AID 743035; active means well fitted inhibition curve with a large enough effect in the signal ratio in the repeat runs, not every such curve was filed as active; inconclusive means weak or mixed curves, or effect the other way; inactive means no such curve, though single readings can be large or run the other way; the % refers to the signal ratio; further: potency means the concentration at half of the fitted maximal effect)
Chain of Androgen receptor (Homo sapiens) (P10275 whole entry, looked up): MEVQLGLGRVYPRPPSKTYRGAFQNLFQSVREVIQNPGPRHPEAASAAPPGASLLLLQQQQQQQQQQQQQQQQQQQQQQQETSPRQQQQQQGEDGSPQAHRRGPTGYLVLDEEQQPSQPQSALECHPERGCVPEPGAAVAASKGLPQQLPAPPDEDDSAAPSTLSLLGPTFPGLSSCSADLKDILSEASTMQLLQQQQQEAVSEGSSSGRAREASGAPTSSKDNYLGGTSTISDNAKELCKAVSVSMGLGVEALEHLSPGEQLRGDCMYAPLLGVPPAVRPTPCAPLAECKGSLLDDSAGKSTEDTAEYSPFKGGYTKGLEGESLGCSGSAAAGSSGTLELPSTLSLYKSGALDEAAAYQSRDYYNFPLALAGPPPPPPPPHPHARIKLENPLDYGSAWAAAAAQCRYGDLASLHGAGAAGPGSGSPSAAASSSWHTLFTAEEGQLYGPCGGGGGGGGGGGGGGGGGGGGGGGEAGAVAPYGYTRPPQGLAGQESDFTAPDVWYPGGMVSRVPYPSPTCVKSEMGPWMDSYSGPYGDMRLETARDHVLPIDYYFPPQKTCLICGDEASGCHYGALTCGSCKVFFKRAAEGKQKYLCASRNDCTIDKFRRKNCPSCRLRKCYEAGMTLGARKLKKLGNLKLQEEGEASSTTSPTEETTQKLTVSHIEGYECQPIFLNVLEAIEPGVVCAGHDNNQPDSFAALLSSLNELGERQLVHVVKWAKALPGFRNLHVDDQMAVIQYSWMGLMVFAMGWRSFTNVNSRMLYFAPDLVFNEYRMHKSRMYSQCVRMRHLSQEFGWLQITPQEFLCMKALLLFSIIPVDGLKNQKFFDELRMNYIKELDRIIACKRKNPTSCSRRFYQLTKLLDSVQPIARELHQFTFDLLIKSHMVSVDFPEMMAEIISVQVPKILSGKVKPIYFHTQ
Summary of the method: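 Beta-lactamase FRET read (2 h RT incubation with LiveBLAzer B/G) following 16 h of compound plus R1881 treatment of AR-UAS-bla HEK293 cells, which had been pre-incubated 4 h at 37C.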

[17] = target: Androgen receptor (Homo sapiens) (UniProt P10275); experiment: qHTS assay to identify small molecule agonists of the androgen receptor (AR) signaling pathway using the MDA cell line (AID 743040; further: nearly all actives have a fitted effect of over 20% in size; further: potency means the concentration at half of the fitted maximal effect)
Summary of the method: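 Luminescence from ONE-Glo, read after 30 min at room temperature, reflects MMTV-driven luciferase in MDA-kb2 cells (AR- and GR-responsive). Treatment lasted 16 h at 37C, 0% CO2.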

[18] = target: Androgen receptor (Homo sapiens) (UniProt P10275); experiment: qHTS assay to identify small molecule antagonists of the androgen receptor (AR) signaling pathway using the MDA cell line (AID 743042; further: nearly all actives have a fitted effect of over 55% in size; further: potency means the concentration at half of the fitted maximal effect)
Summary of the method: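 MDA-kb2 cells (human breast carcinoma, stably carrying an MMTV-luciferase reporter responsive to AR and GR) were plated at 3,000 cells/well and preincubated 5 hr at 37C, then given compound plus R1881 agonist for 16 h. ONE-Glo luminescence was read.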

[19] = qHTS assay to test for compound auto fluorescence at 460 nm (blue) in HepG2 cell free culture (AID 720685)
Summary of the method: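 Compound (23 nL) or DMSO pinned into cell-free MEM with 10% FBS; blue fluorescence read at 405/460 nm excitation/emission, expressed as auto-fluorescence equivalency to triamterene.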

[20] = target: Androgen receptor (Homo sapiens) (UniProt P10275); experiment: qHTS assay to identify small molecule agonists of the androgen receptor (AR) signaling pathway (AID 743036; active means well fitted activation curve with a large enough effect in the signal ratio in the repeat runs, with a control signal flat, not every such curve was filed as active; inconclusive means weak or mixed curves, or effect the other way; inactive means no such curve, though single readings can be large or run the other way; the % refers to the signal ratio)
Summary of the method: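 AR-UAS-bla HEK293 cells, plated 4 h before dosing, were treated with compound for 16 h at 37C. beta-Lactamase reporter read after 2 h with LiveBLAzer B/G FRET substrate at room temperature.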

Measured: Potency

O=P(O)(O)C(O)(Cn1ccnc1)P(=O)(O)O
not listed: [14] | [15] | [16] | [17] | [18] | [19] | [20]
inactive: all other assays above

O=C(O)/C=C/C(=O)Nc1ccc(S(=O)(=O)Nc2nccs2)cc1
not listed: [6] | [9] | [16] | [17] | [18] | [19] | [20]
inactive: all other assays above

CC[C@@H](C(=O)[C@@H](C)[C@@H](O)[C@H](C)CCc1ccc(C)c(O)c1C(=O)O)[C@H]1O[C@](CC)([C@H]2CC[C@](O)(CC)[C@H](C)O2)C[C@@H]1C
active: [8] 16.9 µM [inconclusive] | [15] 23.9 µM | [9] 5.96 µM | [10] 4.73 µM | [11] 6.68 µM | [12] 6.74 µM | [16] 15.1 µM | [17] 1.88 µM | [13] 11.1 µM
inactive: [1] | [2] | [3] | [4] | [5] | [6] | [7] | [18]

CCOc1ccc([N+](=O)[O-])cc1
inactive: [1] | [2] | [3] | [4] | [5] | [6] | [7] | [12]
active: [15] 35.2 µM | [9] 62 µM | [10] 31.1 µM | [11] 43.9 µM

COc1cc2c(cc1O)CCN[C@]21CS[C@@H]2c3c(OC(C)=O)c(C)c4c(c3[C@H](COC1=O)N1[C@@H]2[C@H]2c3c(cc(C)c(OC)c3O)C[C@@H]([C@@H]1O)N2C)OCO4
active: [15] 60.1 nM and 17.4 nM | [9] 0.9 nM and 2.4 nM | [10] 0.0486 µM | [11] 0.0001 µM
inactive: [1] | [3] | [4] | [5] | [19] | [6] | [7] | [13]

CCCCCCCCCCCC[n+]1ccc2ccccc2c1
active: [15] 9.52 µM | [9] 0.168 µM | [10] 0.298 µM | [11] 0.266 µM | [12] 3.01 µM
inactive: [1] | [2] | [3] | [4] | [5] | [6] | [7]

O=[N+]([O-])c1ccc(O)c2ncccc12
active: [9] 2.98 µM | [10] 2.66 µM | [11] 5.31 µM | [12] 10.7 µM | [13] 11.9 µM
inactive: [1] | [2] | [3] | [4] | [5] | [6] | [7] | [15]

C[C@@H]1C(=O)NC2=Nc3cccc(Cl)c3CN21
not listed: [7] | [9] | [14] | [19]
inactive: all other assays above

NC(=O)c1cc[n+](CC2=C(C(=O)O)N3C(=O)[C@@H](NC(=O)C(c4ccccc4)S(=O)(=O)[O-])[C@H]3SC2)cc1 (some centres not stated)
not listed: [8] | [11] | [12] | [13] | [14] | [19] | [20]
inactive: all other assays above

C=C1C(CCl)(CCl)C2(Cl)C(Cl)C(Cl)C1(Cl)C2(Cl)Cl (configuration not stated)
active: [15] 13.4 µM | [9] 4.73 µM and 30.3 µM | [10] 2.98 µM and 4.28 µM | [11] 5.96 µM and 17 µM | [16] 34.3 µM | [18] 26.6 µM
inactive and 54.3 µM (active): [12]
not listed: [6] | [8] | [14] | [19] | [20]
inactive: all other assays above

O=C1[O][Bi][O]c2ccccc21
inactive: [3] | [15] | [9] | [10] | [11] | [12] | [13]

CCCOC(=O)c1ccccc1O
not listed: [9] | [10] | [14] | [16] | [17] | [18] | [19] | [20]
inactive: all other assays above

CC(C)=CCC/C(C)=C/CC/C(C)=C/CC/C(C)=C/CC1=C(C)C(=O)c2ccccc2C1=O
inactive: [1] | [2] | [3] | [4] | [5] | [6] | [7] | [15] | [12]
active: [9] 29.8 µM and 10.6 µM

CC[C@@]1([C@@H]2O[C@@H]([C@H]3O[C@@](O)(CO)[C@H](C)C[C@@H]3C)C[C@@H]2C)CC[C@H]([C@]2(C)CC[C@]3(C[C@H](O)[C@@H](C)[C@@H]([C@@H](C)[C@@H](OC)[C@H](C)C(=O)O)O3)O2)O1 (stereo in doubt)
inactive: [1] | [2] | [3] | [4] | [5] | [6] | [7]
active: [9] 473 nM and 531 nM | [10] 376 nM and 531 nM | [11] 531 nM and 596 nM

COc1c(O)cc2c(c1O)[C@@H]1O[C@H](CO)[C@@H](O)[C@H](O)[C@H]1OC2=O
not listed: [9] | [15] | [19] | [20]
inactive: all other assays above

CC12CCC(C1)C(C)(C)C2=O (configuration not stated)
not listed: [8] | [12] | [14] | [19]
inactive: all other assays above

From PubChem BioAssay (Tox21)
